From PubChem BioAssay
14-3-3 Bad inh – inhibitors of 14-3-3 zeta/Bad binding, primary screen, biochemical, TR-FRET, bovine 14-3-3 zeta | actives 0.71% (n = 220,000) | AID 781, 2007 | 14-3-3 protein zeta/delta (Bos taurus), P63103 | TR-FRET 14-3-3zeta/Dy647-pBad peptide displacement, 1 h | inhibition, % at 21.7 µM;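 active = inhibition above about 70%, limit read from the data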
Target sequence (P63103 whole entry, looked up): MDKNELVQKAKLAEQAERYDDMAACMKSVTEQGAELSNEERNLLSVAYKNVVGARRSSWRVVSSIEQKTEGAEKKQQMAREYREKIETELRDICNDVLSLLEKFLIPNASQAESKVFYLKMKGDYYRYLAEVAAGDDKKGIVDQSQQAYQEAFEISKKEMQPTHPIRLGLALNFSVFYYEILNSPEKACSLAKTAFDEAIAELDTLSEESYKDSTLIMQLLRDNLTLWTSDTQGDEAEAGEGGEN
NCF1 inh – p47phox/p22phox peptide binding inhibitors, primary screen, biochemical, uHTS, NADPH oxidase regulatory subunit; fluorescence polarization, 2 h; Neutrophil cytosol factor 1 (Homo sapiens), P14598; AID 1274, 2008; inhibition, % at 24.7 µM; actives 0.53% (n = 220,000)
Target sequence (P14598 whole entry, looked up): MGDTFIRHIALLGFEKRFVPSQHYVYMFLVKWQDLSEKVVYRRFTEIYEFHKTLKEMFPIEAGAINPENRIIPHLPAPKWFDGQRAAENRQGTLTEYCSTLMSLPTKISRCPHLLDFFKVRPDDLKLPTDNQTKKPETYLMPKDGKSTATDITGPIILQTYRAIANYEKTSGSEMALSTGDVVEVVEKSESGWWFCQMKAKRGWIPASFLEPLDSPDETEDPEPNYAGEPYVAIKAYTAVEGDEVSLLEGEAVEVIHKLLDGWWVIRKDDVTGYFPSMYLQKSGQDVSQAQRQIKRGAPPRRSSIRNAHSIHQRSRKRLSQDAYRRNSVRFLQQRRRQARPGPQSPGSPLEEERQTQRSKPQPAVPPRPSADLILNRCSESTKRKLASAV
Mcl-1 Bim block – inhibitors of Bim peptide binding to Mcl-1, primary screen, biochemical, bead-based flow cytometry, multiplex. Bim peptide-Mcl-1 binding. inhibition, % at 10 µM. actives 0.1% (n = 190,000); in the data active = inhibition above about 40%
Mcl1-Noxa inh – Mcl-1/Noxa binding inhibitors, primary screen, biochemical, TR-FRET, 1536-well; AID 1022, 2008; inhibition, % at 21.7 µM; TR-FRET Mcl-1/Noxa peptide binding, 2 h; actives 1.5% (n = 220,000);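 active = compounds that cut the protein-peptide binding signal by more than 50% relative to plate controls in a single-dose test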;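 note: His-tagged Mcl-1 with rhodamine Noxa BH3 peptide and terbium anti-His antibody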
Mcl1-Bid inh – Mcl-1/Bid binding inhibitors, primary screen, biochemical, TR-FRET, 1536-well | Induced myeloid leukemia cell differentiation protein Mcl-1 (Homo sapiens), Q07820 | TR-FRET Mcl-1/Bid-Dy647 peptide binding | inhibition, % at 21.7 µM | actives 0.97% (n = 220,000);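 active = compounds that cut the binding signal by more than half at the single screening dose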;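 note: His-tagged Mcl-1 with europium anti-His antibody binding Bid BH3 peptide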
eIF4E 4G PPI – eIF4E–eIF4G protein interaction inhibitors, primary screen, biochemical, uHTS, TR-FRET, eIF4GI fragment. inhibition, % at 21.7 µM. Eukaryotic translation initiation factor 4E (Mus musculus) + Eukaryotic translation …. TR-FRET eIF4E-eIF4GI(517-606) binding, 2 h. actives 0.37% (n = 220,000). AID 782, 2007
Numbers stand for hits; – = inactive; · = no result given; + = active, no number; [ ] = remark or other dose. Only some compounds are listed: those with a hit (about 3.3% of all), similar ones and a draw of the others.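 Rule for the calls, unless noted: active = inhibition above about 30% (limit read from the data); inactive = the rest.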

SMILES	14-3-3 Bad inh	NCF1 inh	Mcl-1 Bim block	Mcl1-Noxa inh	Mcl1-Bid inh	eIF4E 4G PPI
O=C(CSc1nc2cc([N+](=O)[O-])ccc2n1-c1ccccc1)NCc1ccc2c(c1)OCO2	–	–	–	58.0	–	–
CCC[N+](CC#CCO)(CC#Cc1ccccc1)CCC	–	–	·	–	–	91.0
C=CCNC(=S)N/N=C(\C)c1ccccn1	–	–	–	–	–	–
Cc1c(C(=O)OC(C)C)[nH]c2c1C(=O)CCC2	–	+	–	–	–	–
CC(NC(=S)NCCN1CCOCC1)C12CC3CC(CC(C3)C1)C2 (centres undefined)	–	–	–	–	–	–
CCOC(=O)C1CCCN(c2nc(C)nc3c2oc2ccccc23)C1 (centres undefined)	82.8	–	–	–	–	–
Cc1ccc(-c2nnc(SCC(=O)N/N=C/c3ccc(C)s3)n2-c2ccccc2)cc1	–	–	–	–	–	–
CCC(=O)N1CC2(CC(c3cccc([N+](=O)[O-])c3)=NO2)C[C@H]1C(=O)NCC(N)=O (some centres undefined)	–	35.2	–	–	–	–
CC(C)N1CCN(Cc2ccc(Sc3nncn3C)o2)CC1CCO (centres undefined)	–	–	·	–	–	94
CC(C)N1CCc2c(sc(NC(=O)c3ccc(S(=O)(=O)N4CCc5ccccc54)cc3)c2C(N)=O)C1	–	–	–	72	–	–
CCN1C(=O)/C(=C2/Sc3ccc(OC)cc3N2C)SC1=Nc1cccc(O)c1	–	–	–	70.1	65.1	–
CN1CC(=O)N(CC(=O)N2CCC(Cc3ccccc3)CC2)C1=O	–	–	–	–	–	–
CCOc1ccc(CCNC(=O)CCC(=O)Nc2ccc3nc(N4CCN(C)CC4)cc(C)c3c2)cc1OCC	91	–	–	–	–	–
Cc1ccc2[nH]c(=O)c(CNS(=O)(=O)c3ccccc3)c(-c3ccccc3)c2c1	–	–	–	–	–	–
Cc1cc(C(=O)COC(=O)c2cc(O)c3ccccc3c2O)c(C)n1CC1CCCO1 (centres undefined)	73	–	–	99	–	–
COc1ccc(OS(=O)(=O)c2c(C)noc2C)cc1	–	–	·	–	–	–
CC(=O)Nc1cccc(-c2cn3ccccc3n2)c1	–	–	–	–	–	–
O=C(COC(=O)/C=C/c1ccc(OC(F)F)cc1)NCCN1C(=O)CSC1=O	–	45.8	–	–	–	–
CC1CCc2c(C(=O)Nc3ccc(N4CCOCC4)cc3)csc2C1 (centres undefined)	–	–	–	67.0	–	–
CCCc1cc(=O)c2ccc(OC/C(C)=N/O)cc2o1	–	–	·	–	–	–
COC(=O)c1cc(C(=O)Nc2ccc(S(=O)(=O)NC(C)(C)C)cc2)cc([N+](=O)[O-])c1	–	–	–	–	–	–
O=C(Nc1cccc(-c2cn3ccccc3n2)c1)c1cc2ccccc2oc1=O	–	43	–	59	60	–
O=C(c1ccc(CNS(=O)(=O)c2ccc(Br)cc2)cc1)N1CCCC1	–	–	42	–	–	–
CCN(CC)CCC(C)OC(c1ccccc1)c1ccccc1 (centres undefined)	–	–	–	–	–	–
CCOC(=O)C(C)Sc1ccc2nnc(CCNS(=O)(=O)c3ccccc3)n2n1 (centres undefined)	–	·	–	–	–	–
SMILES	14-3-3 Bad inh	NCF1 inh	Mcl-1 Bim block	Mcl1-Noxa inh	Mcl1-Bid inh	eIF4E 4G PPI
COc1cccc(C(=O)/C=C/Nc2ccc(S(=O)(=O)Nc3onc(C)c3C)cc2)c1	–	–	66	–	–	–
CCOC(=O)c1c(C)n(-c2ccc(C)cc2)c2ccc(OCC(O)CN3CCN(C)CC3)cc12 (centres undefined)	–	54	–	–	–	–
COc1ccc(S(=O)(=O)Nc2cc3c(cc2C(C)=O)OCO3)cc1	–	–	–	–	–	–
O=C(Nc1cccc(S(=O)(=O)NC2=NCCCCC2)c1)c1cc(-c2ccco2)nc2ccccc12	–	–	·	97.1	–	35.3
CC(C)S(=O)(=O)c1csc(C(=O)Nc2ccc(F)cc2)c1N	–	–	·	–	–	–
C=C1C(=O)[C@@]23[C@H](O)C[C@@H]4C(C)(C)CC[C@H](O)[C@]4(C)[C@@H]2C[C@H](O)[C@@H]1[C@H]3O	–	–	–	–	80	–
COc1ccccc1/C=C/CN1CC(C)OC(C)C1 (centres undefined)	79	–	–	–	–	–
Cc1nnc(SCC(=O)N2N=C(c3ccc(Cl)cc3)CC2c2ccco2)[nH]c1=O (centres undefined)	–	–	–	53	–	–
CC1(C)Cc2c(sc3c2c(=O)n(-c2cccc(Cl)c2)c(=O)n3CC(N)=O)CO1	–	–	·	–	–	–
Cc1ccccc1S(=O)(=O)NCc1ccc(N2CCN(C)CC2)cc1	–	–	·	–	–	–
Cc1cc(C)n(CC(=O)N/N=C/c2ccc3c(c2)OCO3)n1	–	–	–	–	–	–
O[C@@H](CNC[C@H](O)c1ccccc1)c1ccccc1	–	–	–	–	–	–
COc1ccccc1N1CCN(C2CCN(C(=O)c3cccs3)CC2)CC1	–	–	–	–	58	–
Cc1ccc(C(=O)NCC(=O)N2CCN(c3ncccn3)CC2)s1	–	–	–	–	65	–
CCN(c1ccc(N=Cc2c(O)n(Cc3ccc(OC)cc3)c(=O)c3ccccc23)cc1)C(C)C	–	–	·	58.7	–	–
C/C(=N/NC(=O)c1cc(O)c(O)c(O)c1)c1ccc([N+](=O)[O-])cc1	–	–	–	58.6	–	–
CCOC(=O)c1csc(NC(=O)CC2CCCC2)n1	–	–	–	–	–	–
Cc1ccc(CS(=O)(=O)Cc2ccc(C(=O)NCC3CCCO3)o2)cc1 (centres undefined)	–	–	–	–	–	–
CC1(C)CC(=O)C(C(=O)C2CCN(S(=O)(=O)c3ccccc3)CC2)C(=O)C1	71.1	–	–	–	–	–
COCCOC(=O)c1c(N)n(CCCN2CCOCC2)c2nc3ccccc3nc12	–	–	·	–	–	92
O=C(NCC(=O)N1CCN(c2ncccn2)CC1)c1cccs1	–	–	–	–	–	–
CCOC(=O)c1c(CSc2ccc(C)cc2)oc2ccc(O)cc12	–	–	–	–	–	–
O=C(CN1CCN(C(=O)C2COc3ccccc3O2)CC1)Nc1ccc(F)cc1 (centres undefined)	–	–	·	–	–	–
C=CCSC1=N/C(=C\c2cc(OCC)c(OC(C)=O)c([N+](=O)[O-])c2)C(=O)S1	–	–	–	–	–	–
Cn1c(=O)n(C)c2cc(S(=O)(=O)NCC(=O)O)ccc21	–	–	–	–	–	–
Cc1ccc([N+](=O)[O-])cc1-c1ccc(/C=N/NC(=O)c2cc3c(ccc4ccccc43)o2)o1	85[fluorescence artefact?]	–	–	–	–	–
CCOC(=O)CCNCc1ccc(OC)c(OC)c1	–	–	·	54	–	–
COc1cccc(NC(=O)COC(=O)c2c(F)cccc2F)c1	–	–	–	–	–	–
